# Laboratory results from PubChem BioAssay AID624133 (Broad Institute, 2012).
# The whole screen tested about 1,600 compounds, of which about 1,300 (81%) were called active. The rule behind the calls is not given here. The set was probably picked from earlier hits. A selection follows. Measured potencies and affinities stand elsewhere.
# Test: control 3'UTR Renilla luciferase suppression, dose response, counter-screen for Shn3 inhibitor project, cell-based, Clone20-Shn3RL, cherry-picked (AID 624133);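 note: 0% = neutral control wells and -100% = positive control wells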
# Details: Clone20-Shn3RL cells, Renilla luciferase luminescence, 24 h; at 35 µM (top of the series) unless noted
row,SMILES,"activity change, negative = inhibition"
1,Cc1ccc(C(=O)Nc2cnc3ccccc3c2)cc1,90%
2,CC(=O)c1cccc(NS(=O)(=O)c2ccc(-c3cnc(C4CC4)o3)cc2)c1,8.33%
3,Cc1cccc(NS(=O)(=O)c2ccc(C3CCCCC3)cc2)c1,0%
4,CCOC(=O)c1[nH]c(C)c(/C(O)=C2\C(=O)C(=O)N(CCCN3CCOCC3)C2c2cccs2)c1C (stereo unspecified),70%
5,O=C(CSc1nnc(Nc2ccccc2)s1)NC1CCS(=O)(=O)C1 (stereo unspecified),20.8%
6,CCOC(=O)c1cn(CC(=O)Nc2cccc(Cl)c2C)nn1,16.7%
7,CCOC(=O)Cn1c(S(=O)(=O)Cc2ccccc2Cl)nc(-c2ccccc2)c1-c1ccccc1,110%
8,CC1(C)CC(=O)c2c(nc(SCC(=O)Nc3nsc(-c4ccccc4)n3)c(C#N)c2-c2ccccc2)C1,16.7%
9,Cc1cccc(C(=O)Nc2ccc(C(=O)/C=C/c3ccncc3)cc2)c1,-100%
10,CCCCN1CC(COCc2ccccc2)Oc2cccc(Oc3ccc(C(C)C)cc3)c2S1(=O)=O (stereo unspecified),37.5%
11,OCCCNc1nccc(-c2cc(Nc3cccc(Cl)c3)ncn2)n1,-50%
12,OCCNc1nc(Nc2ccc(Cl)cc2)nc(N2CCCC2)n1,-11.7%
13,Cc1cc(O)c(C(C)C)cc1C1(c2cc(C(C)C)c(O)cc2C)OC(=O)c2ccccc21,0%
14,Cc1ccccc1C(=O)N1CCN(c2ccc(NC(=O)c3ccc4c(c3)OCCO4)cc2)CC1,-103%
15,O=C(NCCc1ccccc1)c1ccc2c(c1)OCCCO2,22.2%
16,Cc1onc(-c2c(Cl)cccc2Cl)c1C(=O)N[C@@H]1C(=O)N2[C@@H]1SC(C)(C)[C@@H]2C(=O)O,25%
17,CCOC(=O)C1CCN(c2cc3c(cc2NC(=O)c2ccccc2Br)n(C)c(=O)n3C)CC1,-4.54%
18,COc1ccc(NC(=O)CCOc2cc(C)ccc2C)cc1S(=O)(=O)N1CCCCC1,267%
19,COc1cc(OC)cc(C(=O)OCC(=O)Nc2ccc(F)cc2F)c1,11.1%
20,CCOc1ccc(Br)cc1C1=CC(=O)C[C@H](c2ccc(OC)cc2)C1,133%
21,COc1ccc(-c2cc3nc(C)n(N)c(=O)c3s2)cc1,13%
22,CCSc1nnc(NC(=O)c2nc(S(=O)(=O)Cc3ccc(F)cc3)ncc2Cl)s1,-75%
23,c1ccc(-c2cc(CSc3nc4ccccc4[nH]3)on2)cc1,-121%
24,COc1ccccc1-n1c(SCC(=O)Nc2cc(C)on2)nc2c(c1=O)SCC2,58.3%
25,CSCCC(NC(=O)c1ccccc1)C(=O)OCC(=O)N(C)CCC#N (stereo unspecified),16.7%
26,CN(CC(=O)Nc1ccccc1Cl)C(=O)c1cccc(S(=O)(=O)N2CCN(c3ccccc3)CC2)c1,-11.9%

row,SMILES,"activity change, negative = inhibition"
1,Cc1cc(C(=O)COc2cccnc2[N+](=O)[O-])c(C)n1-c1ccccc1,-74.4%
2,CNS(=O)(=O)c1cccc(C(=O)OCc2cc(C(C)=O)ccc2OC)c1,329%
3,COc1ccc(OC)c(NC(=O)c2cc(-c3cc(F)ccc3OCC3CCCO3)n[nH]2)c1 (stereo unspecified),26.4%
4,Cc1ccccc1N/C(=N/S(=O)(=O)c1ccccc1)c1ccc(F)cc1,55.6%
5,CCC12CN(S(=O)(=O)c3ccc(C)cc3)CC(CC)(CN(S(=O)(=O)c3ccc(C)cc3)C1)C2=O,154%
6,COc1ccc(C(O)c2nc(-c3cccc(F)c3)cs2)cc1 (stereo unspecified),45.8%
7,O=C(c1n[nH]c(=O)c2ccccc12)N1CCN(C2c3ccccc3-c3ccccc32)CC1,-59.1%
8,Cc1ccc(NC(=O)NCCCN2CCOCC2)cc1,-95.8%
9,CCOc1ccc(NS(=O)(=O)c2cc(C(=O)NCCN3CCOCC3)ccc2C)cc1,360%
10,O=C(Cc1ccccc1)NCCS(=O)c1ccc(Cl)cc1 (stereo unspecified),58.3%
11,CC(C)(CNC(=O)c1ccc(Cl)c(S(=O)(=O)N2CCc3ccccc3C2)c1)N1CCOCC1,-44.4%
12,CCN(CC)S(=O)(=O)c1ccc(N2CCOCC2)c(NC(=O)c2nn(C(C)C)c(=O)c3ccccc23)c1,-4.17%
13,Cc1ccc(OC(=O)CCC(=O)Oc2ccc(C)cc2C)c(C)c1,70.8%
14,CC(C)C[C@@H](CO)N(Cc1ccccc1)S(=O)(=O)N(Cc1ccccc1)[C@H](CO)CC(C)C,-80%
15,O=C(Nc1ccccc1)Nc1cc(OCC(F)(F)F)cc(OCC(F)(F)F)c1,0%
16,O=C(NCCCn1ccnc1)C(=O)NCC1OCCCN1S(=O)(=O)c1ccccc1 (stereo unspecified),8.33%
17,Cc1cc(S(=O)(=O)NCc2ccncc2)c(C)cc1Br,275%
18,CC(=O)N1CCOc2cc(S(=O)(=O)NCc3ccc(F)cc3)c(C)cc21,179%
19,Cc1ccc(S(=O)(=O)NCc2ccncc2)cc1C,25%
20,COCc1nn2c(N)c(C#N)cnc2c1-c1ccccc1,16.7%
21,CC(=O)OCC(=O)[C@@]1(O)CC[C@H]2[C@@H]3CCC4=CC(=O)CC[C@]4(C)[C@H]3C(=O)C[C@@]21C,12.2%
22,CC(NNC(=S)N1CCN(c2ccccn2)CC1)c1nccc2ccccc12 (stereo unspecified),300%
23,Cc1c(C)c2ccc(OCC(=O)Nc3ccccn3)c(C)c2oc1=O,107%
24,Cc1ccc(S(=O)(=O)NCCc2cc3ccc(C)cc3[nH]c2=O)cc1,33.6%
25,Cc1cc(C(=O)COC(=O)c2ccccc2O)c(C)n1Cc1cccs1,-4.54%
26,COc1ccc(OC)c(NC(=O)CN(Cc2ccc(F)cc2)C2CCCCC2)c1,-40%

row,SMILES,"activity change, negative = inhibition"
1,CN=C1c2cc3cc(OC)ccc3n2CCN1Cc1ccccc1,64.3%
2,CC(C)(C)c1nc(NCCN2CCOCC2)c2nnn(Cc3ccccc3Cl)c2n1,-45.5%
3,CCC(C)[C@H]1CNC(=S)N1CCc1cc(C(F)(F)F)cc(C(F)(F)F)c1 (stereo partly specified),177%
4,CCN(CC)C(=O)C1CCCN(c2ccc([N+](=O)[O-])cc2[N+](=O)[O-])C1 (stereo unspecified),58.3%
5,C[C@]12CC[C@H](O)CC1=CCC1C2CC[C@@]2(C)C1CCC21OCCO1 (stereo partly specified),16.7%
6,Cc1cc(-n2c(C)cc(C(=O)CSc3nncn3C)c2C)no1,-18.2%
7,CCOc1ccc2nc(SC3CC(=O)N(c4ccc(C)cc4)C3=O)sc2c1 (stereo unspecified),30%
8,Cc1ccc(CNC(=O)c2ccc3c(=O)c(O)c(-c4ccc(C)cc4)[nH]c3c2)cc1,-14.3%
9,CCc1c(O)nc(SCC(=O)Nc2ccccc2)n(-c2ccccc2)c1=O,80%
10,CN(C(=O)CSc1nc(-c2cccs2)nc2ccccc12)C1CCS(=O)(=O)C1 (stereo unspecified),-119%
11,CCN(CC)Cc1c(O)ccc2c1O/C(=C\C=C\c1ccccc1)C2=O,60%
12,O=C(NCCc1ccccc1)c1ccc2c(c1)OCCO2,-2.38%
13,COc1ccc2c(c1OC)C(=O)N1c3ccccc3C(=O)N(c3ccccc3F)C21 (stereo unspecified),87.5%
14,CSc1nnc(-c2ccco2)n1-c1ccccc1,31.8%
15,CC(C)N1CCN(c2ccc(OCC3COC(Cn4cncn4)(c4ccc(Cl)cc4Cl)O3)cc2)CC1 (stereo unspecified),0%
16,COc1c(CC=C(C)C)cc(C2CC(=O)c3c(O)cc(O)cc3O2)cc1CC=C(C)C (stereo unspecified),50%
17,Nc1nc(N)c2cc(S(=O)(=O)c3ccc4ccccc4c3)ccc2n1,16.7%
18,C[C@@H]1CN([C@H](C)CO)C(=O)CCCn2nncc2CO[C@H]1CN(C)S(=O)(=O)c1ccc2c(c1)OCCCO2,-47.9%
19,O=C(NCCNC(=O)Oc1cccc2ccccc12)Oc1cccc2ccccc12,41.7%
20,COc1cc(OC)c(OC)cc1CCC(C)NCCC(c1ccccc1)c1ccccc1 (stereo unspecified),-33.3%
21,Cc1ccc(C)c(N2CCN(S(=O)(=O)c3ccc4[nH]c(=O)ccc4c3)CC2)c1,4.54%
22,CC1(Cc2ccc(OC(F)(F)F)cc2)C(=O)Nc2c(Cl)ccc(Cl)c21 (stereo unspecified),30%
23,Cc1csc(=O)n1CC(=O)OCC(=O)c1c(N)n(C)c(=O)n(C)c1=O,10%
24,COc1ccc(CC(=O)Nc2ccncc2Cl)cc1,-54.2%
25,O=[N+]([O-])c1cccc(S(=O)(=O)NCc2ccncc2)c1,14.3%
26,NS(=O)(=O)c1ccc(CNC(=S)NC(=O)c2ccco2)cc1,40.3%

row,SMILES,"activity change, negative = inhibition"
1,c1ccc(-c2noc(-c3ccc4ccccc4c3)n2)nc1,-2.38%
2,Cc1ccc(-c2nc(-c3ccccn3)no2)cc1,-90.9%
3,CCOC(=O)c1c(NC(=O)c2nn(CC)cc2Br)sc(C)c1C,16.7%
4,CN(C)c1ccc(/C=C/c2ccc3ccccc3n2)cc1,117%
5,Fc1ccccc1N1CCN(Cc2nc(-c3ccccc3)no2)CC1,-87.1%
6,O=C(Nc1ccc([N+](=O)[O-])cc1)C(=O)Nc1cccc(C(=O)O)c1,43.3%
7,COc1ccc(NS(=O)(=O)c2ccc(-c3cnc(C4CC4)o3)cc2)cc1OC,40%
8,Cc1oc(=O)c(NC(=O)c2ccc(Cl)cc2)cc1C(=O)c1ccccc1,-75%
9,O=C(CN1C(=O)c2ccccc2S1(=O)=O)c1ccc2c(c1)OCCCO2,-16.7%
10,O=C(CN1C(=O)c2ccccc2S1(=O)=O)c1ccc(Cl)cc1Cl,-103%
11,CC1CCN(C(=O)c2ccc(N3C(=O)C4CCC(C)CC4C3=O)cc2)CC1 (stereo unspecified),27.8%
12,CCN(CC)C(=O)[C@H]1C[C@H](CC(=O)NC/C=C(\C)CCC=C(C)C)C(=O)N2CCc3c([nH]c4cc(CCC(=O)N(C)C)ccc34)[C@]12C,-16.7%
13,COc1ccc(C(=O)NNC(=O)c2cccc(S(=O)(=O)N3CCOCC3)c2)cc1,19.6%
14,O=C(Nc1nc(-c2ccccc2)cs1)C1CCCCN1S(=O)(=O)c1ccccc1 (stereo unspecified),-104%
15,O=C(O)C1(Nc2ccccc2Cl)CCCC1,-15%
16,Cc1cc(C(=O)Cn2cnc3cc(F)ccc3c2=O)c(C)n1C1CC1,-16.7%
17,Cc1ccc(C(=O)Nc2ccc3c(c2)C(=O)N(CC2CCCO2)C3=O)cc1 (stereo unspecified),80%
18,CC(C)NCC(O)COc1cccc2ccccc12 (stereo unspecified),-29%
19,COc1ccc(S(=O)(=O)N2CCOCC2)cc1NC(=O)COC(=O)CC1CC2CCC1C2 (stereo unspecified),50%
20,COc1cc(NS(=O)(=O)c2ccc(C)cc2C)cc(OC)c1OC,-27.3%
21,CCCC(c1nnnn1Cc1ccc(OC)cc1)N1CCN(c2ccccc2)CC1 (stereo unspecified),117%
22,C=CCOC(=O)C1=C(C)N=C2SCCC(=O)N2C1c1cccs1 (stereo unspecified),-29.2%
23,CCO[C@@H]1OC(C(=O)NC2CC2)=C[C@H](c2coc3ccccc3c2=O)[C@H]1CCCO,120%
